# Experimental data from ChEMBL document CHEMBL4513216, “Probing the Open Global Health Chemical Diversity Library for Multistage-Active Starting Points for Next-Generation Antimalarials” (ACS Infect Dis, 2020).
# The whole screen tested about 69,000 compounds, of which about 8,600 (12%) showed an effect of 50% or more. For the sample, strong results were picked, then their nearest neighbours and some compounds at random.
# Test system: Plasmodium berghei
# Test: Screen against P. berghei liver stage (PbLuc), transformed with Luciferase, at 10uM
# Type: functional, HepG2
# Settings: tested at 10 uM
row,SMILES,INHIBITION [%]
1,CC(=O)Nc1ccc(CNC(=O)CNCc2sc(C)nc2C)cc1,55.5
2,CC(C)CN1CC2(CCN(C(=O)C3CSC(C)(C)C(=O)N3)CC2)CC1=O (stereo unspecified),12
3,COCCC(=O)N1CCC2(CCN(Cc3cccc(F)c3)CC2)CC1,45.1
4,Clc1cc(CN2CCCC(Cn3cncn3)C2)c2ncccc2c1 (stereo unspecified),76.2
5,Cc1ccccc1SC1CCN(C(=O)C2CNCC(=O)N2)CC1 (stereo unspecified),1.37
6,CCN(CC(C)C#N)C(=O)CNc1cc(Cl)ccc1C(N)=O (stereo unspecified),17.5
7,CC(C)C1CCN(C(=O)NCC(=O)N(C)CC(F)(F)F)CC1,34.2
8,Cc1nc(CN2CCC23CCN(Cc2ccco2)CC3)cs1,49.4
9,COc1ccc(S(=O)(=O)N2CCN(C)c3ncccc3C2)cc1,42.1
10,Cc1[nH]c(=O)[nH]c(=O)c1CN1CCCC(CCc2ccc(F)cc2F)C1 (stereo unspecified),-13.5
11,CC1=N[C@@]2(CC[C@@H]3CN(CC(=O)N(C)C)C[C@@H]32)C(=O)N1CC(C)C,-6.32
12,CC(=O)N1CCC2(CC1)CN(C)C(=O)C[C@H]2C(F)(F)F,2.79
13,Cc1cnn(CC2CCCN2Cc2c(C)noc2C)c1 (stereo unspecified),5.983
14,c1ccc(CO[C@@H]2CN(Cc3nccs3)[C@@H]3COC[C@@H]32)nc1,59.3
15,COc1ccc(C)cc1CN1CCN(Cc2nccn2C)C(C)C1 (stereo unspecified),-78.3
16,O=C1CC[C@H]2CN(C3CCOCC3)CC[C@H]2N1CCC1=CCCCC1,58.5
17,Cc1ccc(N2CCC3(CCN(Cc4nccs4)CC3)CC2)nn1,26.5
18,CN1CCCN(C(=O)NCCNc2ncccn2)CC1,16.8
19,COCCOCC1(CNCc2ccc(F)cc2)C[C@@H](O)[C@@H](O)C1 (stereo partly specified),-43

row,SMILES,INHIBITION [%]
1,CC(C)Cc1cc(C(=O)NCCc2ccc(S(C)(=O)=O)cc2)[nH]n1,8.69
2,COC1COC2(CCN(CC3CCOCC3)CC2)C1 (stereo unspecified),14
3,Cn1cc(CN2C[C@H]3CCC[C@@]3(COc3ccccn3)C2)cn1,67.5
4,CO[C@@H]1CCC[C@@H](N(C)C(=O)c2cc(F)ccc2F)[C@H]1O,-10.4
5,CC(NC(=O)NCCCn1cncn1)c1ccc(C(F)(F)F)cc1 (stereo unspecified),-16.88
6,O=C([C@H]1C[C@@H]2CCN(C3CCOCC3)C[C@H]2O1)N1CCCC1,51
7,CN(CCc1cn[nH]c1)C(=O)C(c1ccc(F)cc1)N(C)C (stereo unspecified),43.7
8,CNc1nc2cn(CCc3ccc(C)cc3)c(=O)c-2c[nH]1,3.52
9,COc1cc(CN(C)CCc2ccncc2)c(SC)cc1OC,32.7
10,CS(=O)(=O)NCc1nnc2n1CCN(Cc1nccs1)C2,18.3
11,COc1cccc(OC2CN(C(=O)c3sccc3C)C2)c1,-17.6
12,CC(C)CS(=O)(=O)N1C[C@@H]2C[C@H](C(=O)N(C)C)[C@H](C1)O2,37.5
13,Cc1n[nH]cc1C(=O)N1CCCC(c2cccc(-n3ccnc3)n2)C1 (stereo unspecified),-13.7
14,Cc1ccc(=O)n(Cc2csc(N(C)C3CC3)n2)n1,-40.6
15,CNC(=O)[C@H]1C[C@@H]2CN(C(=O)c3ccoc3)C[C@@H]2N1S(C)(=O)=O,-15.2
16,CN1CCC(N(CCc2ccccc2)C(=O)c2ccc(C#N)nc2)CC1,12.5
17,CCS(=O)(=O)N1CC[C@H]2CO[C@H](CN(C)C)[C@H]2C1,19.4
18,COCCN1C(=O)CO[C@H]2CN(Cc3ccccc3Cl)C[C@@H]21,63.4
19,CC(=O)N[C@@H]1CN(Cc2oc3ccccc3c2C)C[C@H]1c1ccc(C)o1,37.7

row,SMILES,INHIBITION [%]
1,COc1ccc2c(c1)OCC(C(=O)NCc1ncc3c(n1)CCC3)C2 (stereo unspecified),-9.39
2,CCc1cc(N(C)Cc2ccno2)n2nc(C)c(C)c2n1,-2.73
3,FC(F)(F)c1cccc(OC2CCN(Cc3ccccn3)CC2)c1,40.7
4,CC1(C)CC(CC(=O)N2CC(C)(C)[C@@](C)(O)C2)CC(C)(C)N1,70.2
5,CC(C)N1CCCC2(CCN(C(=O)COCC(F)(F)C(F)F)C2)C1=O (stereo unspecified),50.2
6,O=C([C@H]1C[C@H]2OCC[C@H]2N(CC2CCOCC2)C1)N1CCCC1,76.3
7,Cc1noc(C)c1CN1CCn2nc(CCC(=O)N3CCCC3)cc2C1,19.3
8,COc1c(C(=O)N2CCNC(=O)C2)cnc2c1c(C)nn2C,-25.1
9,Cc1occc1C(=O)NCC1OCCc2cn(C)nc21 (stereo unspecified),-14.2
10,CN(Cc1csc(-c2ccccc2)n1)C(=O)CCNS(C)(=O)=O,-47.9
11,CCNC(=O)[C@@H]1CCCN1[C@@H](C(=O)NC)c1ccccc1,-1.12
12,CC(c1ccc(F)c(F)c1)N(C)CCS(=O)(=O)CCC(N)=O (stereo unspecified),41.5
13,COC(=O)[C@H](C)NC(=O)CSCc1nc2sc(C(C)C)cc2c(=O)[nH]1,28.7
14,C[C@@H]1C[C@@H]2CCN(Cc3ccccn3)C[C@H]2O1,55.5
15,O=C(NCCCC(=O)N1Cc2ccccc2C1)NCc1ccsc1,23.5
16,CC(NC(=O)NCCCn1cncn1)c1ccc2c(c1)OCCO2 (stereo unspecified),21.8
17,CNC(=O)C(C)(C)N1CCC[C@H]1C(=O)NCCN1CCCC1,-84.9
18,COc1ncc(-c2ccc(C(N)=O)cc2)c(OC)n1,9.41
